Results taken from the supplement of paper PMC6555819.

What was measured:
Experiment in all cases: PBM binding z-score (relative to random genomic background probes); higher = stronger binding; sequences stand for … in GC…GCGATTGACAGCGTAGAATGAAGG
[1] = test system: FXR:RXRa (NR concentration 270 nM, RXRa partner concentration 90 nM)
Method in brief: (§1)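 Ligand-free nuclear receptor dimers were bound for 1 h to custom Agilent 4×180K protein-binding microarrays. Detection used antibodies against each partner (one per run). Binding z-scores rest on regression-normalized fluorescence, with random background probes as the reference.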

[2] = test system: LXRa:RXRa (NR concentration 270 nM, RXRa partner concentration 90 nM)
Method in brief: as §1

[3] = test system: LXRa homodimer (NR concentration 270 nM)
Method in brief: as §1

[4] = test system: LXRb:RXRa (NR concentration 270 nM, RXRa partner concentration 90 nM)
Method in brief: as §1

[5] = test system: LXRb homodimer (NR concentration 270 nM)
Method in brief: as §1

[6] = test system: PPARa:RXRa (NR concentration 270 nM, RXRa partner concentration 90 nM)
Method in brief: as §1

[7] = test system: PPARg:RXRa (NR concentration 180 nM, RXRa partner concentration 90 nM)
Method in brief: as §1

[8] = test system: PPARg:RXRa 270nM:90nM, anti-RXR (NR concentration 270 nM, RXRa partner concentration 90 nM)
Method in brief: as §1

[9] = test system: PPARg:RXRa 30nM:10nM, anti-RXR (NR concentration 30 nM, RXRa partner concentration 10 nM)
Method in brief: as §1

[10] = test system: PPARg:RXRa 90nM:30nM, anti-RXR (NR concentration 90 nM, RXRa partner concentration 30 nM)
Method in brief: as §1

[11] = test system: PPARg:RXRa DBDmut IVT, anti-RXR (DBD mutation: RXRa K156A/R161A, NR concentration 270 nM, RXRa partner concentration 90 nM)
Method in brief: as §1

[12] = test system: PPARg:RXRa IVT, anti-PPARg (NR concentration 270 nM, RXRa partner concentration 90 nM)
Method in brief: as §1

[13] = test system: PPARg DBDmut:RXRa IVT, anti-PPARg (DBD mutation: PPARg1 K132A/R137A, NR concentration 270 nM, RXRa partner concentration 90 nM)
Method in brief: as §1

[14] = test system: PPARg DBDmut IVT, anti-PPARg (DBD mutation: PPARg1 K132A/R137A, NR concentration 270 nM)
Method in brief: as §1

[15] = test system: PPARg homodimer (NR concentration 180 nM)
Method in brief: as §1

[16] = test system: PXR:RXRa (NR concentration 270 nM, RXRa partner concentration 90 nM)
Method in brief: as §1

[17] = test system: PXR homodimer (NR concentration 270 nM)
Method in brief: as §1

[18] = test system: RARa:RXR (NR concentration 270 nM, RXRa partner concentration 90 nM)
Method in brief: as §1

[19] = test system: RARa homodimer (NR concentration 270 nM)
Method in brief: as §1

[20] = test system: RARb:RXRa (NR concentration 270 nM, RXRa partner concentration 90 nM)
Method in brief: as §1

Sequence	PBM binding z-score [1]	PBM binding z-score [2]	PBM binding z-score [3]	PBM binding z-score [4]	PBM binding z-score [5]	PBM binding z-score [6]	PBM binding z-score [7]	PBM binding z-score [8]	PBM binding z-score [9]	PBM binding z-score [10]	PBM binding z-score [11]	PBM binding z-score [12]	PBM binding z-score [13]	PBM binding z-score [14]	PBM binding z-score [15]	PBM binding z-score [16]	PBM binding z-score [17]	PBM binding z-score [18]	PBM binding z-score [19]	PBM binding z-score [20]
ACTCGGAGGACAAAGGTCAAAGCTACGCCAGTGA	6.13	5.86	4.17	5.35	1.64	6.23	8.63	7.42	6.79	8.13	1.44	4.45	-0.163	-0.288	3.24	5.4	0.776	6.35	0.304	5.24
CCGACTGGGGCATAAAGTTACCATAAGCCAGCCC	-0.335	-0.54	-0.298	-0.42	-1.15	0.0732	0.855	0.803	-0.215	0.313	2.19	1.79	-0.543	-1.06	-0.724	-0.621	-0.245	-0.613	-0.145	0.149
GCGACTGGGGCATCAGCAGGTTACGATAACTTAA	-0.306	-0.214	-0.449	0.641	-0.638	1.38	1.05	0.876	-0.247	0.263	3.75	3.19	-0.586	-0.712	0.335	0.0357	-0.369	0.42	-0.452	0.866
GATACAGGGTCAAGGCCACAGTACGCGTATTGAT	6.86	4.11	0.0617	3.76	-0.0921	5.98	6.37	5.82	2.54	4.69	2.24	4.31	0.644	0.508	2.25	4.14	0.451	4.64	0.787	4.67
CCTCGGAGGGCAACAGGAGGTCAGAGCTGCCAGA	2.19	3.83	1.29	2.23	-0.758	3.02	0.969	1.32	-0.587	0.405	0.555	1.54	-1.74	-1.13	1.67	3.35	-0.207	3.63	0.286	3.71
CCTCGGGGGACAGAAGGTCAGAGCTGTCCGCTTT	2.39	3.78	0.464	3.58	2.95	3.5	0.517	2.66	0.439	1.51	0.436	1.38	1.67	-0.683	1.59	2.99	0.0976	3.08	-0.112	3.34
CCAGCCAGGTGAAAGGTAACTCAGTCTGGTACGC	0.269	0.156	-0.445	0.354	-1.15	3.65	6.97	6.34	5.76	7.61	2.75	3.85	-0.331	-0.965	1.03	0.479	-0.522	1.32	-0.603	0.935
CCTATTGGGCCAAAGGTCATTGATTCCAATGCTC	4.7	5.15	4.17	4.72	1.02	5.83	11.8	9.98	10.5	12.1	4.3	6.28	-0.0108	0.0368	4.43	5.28	2.34	6.32	1.8	4.42
